Screening results: PubChem BioAssay, National Center for Advancing Translational Sciences (NCATS)
Compounds with a hit are over-represented: about 21% of the library has one in this group of screens.
Shiga inhibitor = blocks Shiga toxin action in Vero cells. Vero cells, Shiga toxin protein synthesis inhibition reporter. inhibition, % at 38.7 µM. 9.2% of 290,000 active. AID 2315; in the data active = inhibition mostly above about 28%, no sharp cut-off; inactive = mostly below about 43%; note: 0% is about no effect
HCV inh = HCV inhibition | Huh7.5.1 HCVcc-Cre infection, luciferase reporter, 44 h | Potency, µM (series often up to 41.8 µM), for the others: at the top dose activity change, negative = inhibition, most hits filed as inhibitors | 3.4% of 340,000 active; note: potency is the fitted concentration of half-maximal effect; % is set by controls: 0 for no effect and ±100 for the full control effect
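Whole-lifecycle infectious HCVcc-Cre system; cells 1,000/well, compound then virus (~0.5 moi) added 4 h after plating, 44 h culture. Luciferase read 15 sec following 15 min substrate incubation, room temp.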
Pf growth 48h = inhibits P. falciparum growth in the first generation, 48 h; 5.9% of 310,000 active; Potency, µM (highest dose often 28.7 µM), inactives show top-dose activity change, negative = inhibition, actives largely listed as inhibitors; P. falciparum luciferase growth in erythrocytes, 48 h; note: potency is the fitted concentration of half-maximal effect; % is set by controls: 0 for no effect and ±100 for the full control effect
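Luciferase-expressing P. falciparum in infected erythrocytes (2% hematocrit, 0.1% parasitemia final) in RPMI 1640/0.5% Albumax were exposed to compound for 48 hours at 37 C, 5% CO2; growth read as luminescence.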
Pf growth 96h = P. falciparum growth inhibition at 96 hour, primary screen for plastid delayed-death inhibitors; P. falciparum luciferase reporter growth, 96 h; 6.9% of 320,000 active; AID 504834; Potency, µM (series often up to 28.7 µM), inactives show at the top dose activity change, negative = inhibition, most hits filed as inhibitors; note: potency is the fitted concentration of half-maximal effect; % is set by controls: 0 for no effect and ±100 for the full control effect
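Infected RBCs, 2% Hct / 0.05% parasitemia final; luciferase-reporter P. falciparum; cpd 96 h, 37 C, 5% CO2; luciferase detection reagent; luminescence.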
CHX counter = affects cycloheximide protein synthesis inhibition readout, counter-screen. 12% of 300,000 active. cell reporter, cycloheximide protein synthesis inhibition counterscreen. max response, %; in the data active = max response mostly above about 13%, no sharp cut-off; inactive = mostly below about 14%; note: read at 38.3 µM for the half of the compounds with a filed dose; 0% is about no effect
AMA1 RON2 block = inhibitors of Plasmodium falciparum AMA1-RON2 interaction | 0.2% of 360,000 active | Potency, µM (highest dose often 58.2 µM), inactives show top-dose activity change, negative = inhibition, actives largely listed as inhibitors | AlphaScreen AMA1-biotinylated RON2 peptide binding;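 note: potency is the fitted concentration of half-maximal effect; 0% = vehicle wells and -100% = peptide control; nearly all actives have a fitted effect of over 45% in size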
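AMA1 (3D7) with his tag at 25 nM final met compounds first, then biotinylated RON2 peptide at 25 nM; detection used donor plus acceptor beads, 10 µg/mL apiece, read by AlphaScreen after 30 min at room temperature.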
Active calls of the source: *; ? = inconclusive; . = no result given; [ ] = another dose, or the depositor's remark. Unless noted, calls come from the whole dose curve; as a rule, active = well fitted curve in the direction sought with a large enough effect; inconclusive = small, poorly fitted or top-dose-only effect, or another doubt; inactive = no such curve, though single readings can be large; an effect the other way counts as inactive or inconclusive.

SMILES | Shiga inhibitor | HCV inh | Pf growth 48h | Pf growth 96h | CHX counter | AMA1 RON2 block
CCOc1ccc(CCNC(=O)CN2C(=O)CCSc3ccccc32)cc1OCC | -11.8 | -28.8% | 0.0% | 0.185µM* | -1.6 | -9.7%
O=C(Cc1ccccc1)N/N=C/c1ccc(OCC(=O)Nc2ccccc2)cc1 | 30.2 | -4.1% | ? | ? | 9.0 | -4.8%
Cc1cc(S(=O)(=O)N(Cc2ccccc2Cl)c2ccc3c(c2)CCC3)ccc1-n1cnnn1 | -4.7 | -9.7% | 11.7µM* | 86.5% | -2.0 | 12.4%
Nc1nnc(SCC(=O)OCc2ccc(F)cc2)s1 | -9.1 | 23.1% | -12.0% | -16.0% | -6.5 | -0.6%
CN1C(=O)C(C)(C)N(C(=O)c2cccc([N+](=O)[O-])c2)c2ccccc21 | -9.2 | -4.5% | 110.0% | ? | -0.2 | -0.4%
CCOC(=O)c1c(-c2cccs2)csc1NC(=O)CNCCN1CCOCC1 | -1.5 | . | ? | 11.7µM* | -4.6 | .
O=C(COC(=O)C1CCC1)NCCc1ccc(Cl)cc1Cl | -12.7 | 10.6% | -8.9% | ? | 3.8 | -5.7%
O=C(NCc1cnn(-c2ccccc2)c1)C1CCC(=O)N(C2CC2)C1 (centres undefined) | -11.9 | 11.1% | 11.1% | 5.22µM* | -1.9 | -11.0%
N/C(=N\N=C\c1ccc(Br)o1)c1nonc1N | 82.0* | 6.9% | 120.1% | 104.7% | 46.7* | 8.4%
Cc1cccc(CC(C)NC(=O)CCc2nnc(-c3ccccc3)o2)n1 (centres undefined) | 21.8 | 1.8% | -8.3% | ? | 12.9* | 6.6%
CC1=CC(=C(C#N)c2nc3ccccc3s2)C=C(C)N1c1ccc(F)cc1 | -0.7 | 4.1% | ? | ? | 9.3 | 18.2%[11.6 µM]
CCOCCCn1c(SCC(=O)Nc2cccc(S(=O)(=O)NC3=NCCCCC3)c2)nc2ccccc2c1=O | 4.3 | -17.2% | 6.57µM* | -9.6% | 4.9 | 4.2%
O=C(NC(CSC(=O)c1ccccc1)C(=O)O)OCc1ccccc1 (centres undefined) | . | 33.0% | . | . | . | 13.9%
CCOC(=O)C1(CC2CCCCO2)CCN(Cc2c(C)cc(C)cc2-n2cccn2)CC1 (centres undefined) | 2.7 | -10.3% | ? | 22.7% | -2.5 | -2.9%
Cc1cc(-c2ccc(C(C)C)c(S(=O)(=O)N3CCOc4ccccc43)c2)on1 | -2.0 | ? | 14.7µM* | 19.3% | -1.8 | -6.8%
CCOC(=O)C1(C(=O)OCC)C(C)CC(=O)N1c1ccccc1OC (centres undefined) | . | . | . | . | . | -0.9%
CN(C)CCCN(C(=O)c1ccc(S(=O)(=O)N2CCc3ccccc32)cc1)c1nc2ccc(F)cc2s1 | 18.1 | -28.1% | ? | ? | -0.9 | -23.0%
CN(C)CCNS(=O)(=O)c1ccc(N2CCc3ccccc32)c([N+](=O)[O-])c1 | -5.0 | 10µM* | ? | ? | -3.1 | ?
C#CCOCCOCCOCCNc1nc(N2CCOCC2)nc(N2CCN(C(=O)[C@H](CCCCN)n3cc(CN)nn3)CC2)n1 | . | 31.2% | . | . | . | 21.1%
COCCN(C(=O)c1ccco1)c1nnc(-c2ccc(OC)c(OC)c2)s1 | -3.4 | 8.6% | 26.6% | -23.9% | -2.3 | 4.8%
CCCCCCN1Cc2ccccc2C1 | -2.5 | 9.3% | 33.7% | 8.3% | 7.2 | -2.1%
O=C(c1ccco1)N(CCCN1CCOCC1)c1nc(-c2ccc(Cl)cc2)cs1 | -2.8 | 11.2µM* | ? | 29.9% | 0.9 | 0.7%
COc1ccc(CNC(=S)Nc2ccccc2)cc1Cl | 2.1 | ? | . | ? | 2.1 | 24.7%
O=C(NC(=S)Nc1ncccn1)c1ccc(Cl)cc1Cl | 127.2* | 25.3% | 92.2% | ? | 30.2* | 62.4%
C#CCn1c(=NC(=O)c2ccco2)sc2cccc(Cl)c21 | 23.7 | -3.3% | 19.1% | 14.9% | 12.6* | 16.4%
